Source: publication PMC11006913

Columns and labels:
Experiment in all cases: PBM; 200 nM protein, PBS
Details in all cases: dsDNA, one strand shown
HESX1 [1] = biological target: HESX1 (Homo sapiens, UniProt Q9UBX0 95-180, R165K)
SHOX [2] = biological target: SHOX (Homo sapiens, UniProt O15266 103-189)
ALX4 = ALX4 (Homo sapiens, UniProt Q9H161 200-286, Q225E)
HESX1 [3] = biological target: HESX1 (Homo sapiens, UniProt Q9UBX0 95-180)
MSX2 = MSX2 (Homo sapiens, UniProt P35548 130-214, R199I)
ALX1 [4] = biological target: ALX1 (Homo sapiens, UniProt Q15699 118-204, L144V)
Chain of ALX1 (Homo sapiens, UniProt Q15699 118-204, L144V) (Q15699 118-204 L144V): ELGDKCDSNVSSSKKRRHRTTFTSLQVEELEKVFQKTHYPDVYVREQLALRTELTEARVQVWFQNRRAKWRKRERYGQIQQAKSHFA

ALX3 [5] = biological target: ALX3 (Homo sapiens, UniProt O95076 139-225, N203Q)
Chain of ALX3 (Homo sapiens, UniProt O95076 139-225, N203Q) (O95076 139-225 N203Q): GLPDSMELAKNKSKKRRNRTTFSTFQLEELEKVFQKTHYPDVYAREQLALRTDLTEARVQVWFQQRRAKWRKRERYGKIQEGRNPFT

SHOX [6] = biological target: SHOX (Homo sapiens, UniProt O15266 103-189, R173C)
Chain of SHOX (Homo sapiens, UniProt O15266 103-189, R173C) (O15266 103-189 R173C): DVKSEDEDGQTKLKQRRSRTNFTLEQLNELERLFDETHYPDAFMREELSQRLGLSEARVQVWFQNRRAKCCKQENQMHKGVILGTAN

ALX1 [7] = biological target: ALX1 (Homo sapiens, UniProt Q15699 118-204, L144R)
Chain of ALX1 (Homo sapiens, UniProt Q15699 118-204, L144R) (Q15699 118-204 L144R): as the sequence (Q15699 118-204 L144V) above, with V27R counted along it

ALX3 [8] = biological target: ALX3 (Homo sapiens, UniProt O95076 139-225)
Chain of ALX3 (Homo sapiens, UniProt O95076 139-225) (O95076 139-225): as the sequence (O95076 139-225 N203Q) above, with Q65N counted along it

PROP1 [9] = biological target: PROP1 (Homo sapiens, UniProt O75360 56-141)
Chain of PROP1 (Homo sapiens, UniProt O75360 56-141) (O75360 56-141): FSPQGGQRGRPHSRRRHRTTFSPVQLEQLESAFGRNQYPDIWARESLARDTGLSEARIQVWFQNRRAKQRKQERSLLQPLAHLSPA

HESX1 [10] = biological target: HESX1 (Homo sapiens, UniProt Q9UBX0 95-180, R109Q)
Chain of HESX1 (Homo sapiens, UniProt Q9UBX0 95-180, R109Q) (Q9UBX0 95-180 R109Q): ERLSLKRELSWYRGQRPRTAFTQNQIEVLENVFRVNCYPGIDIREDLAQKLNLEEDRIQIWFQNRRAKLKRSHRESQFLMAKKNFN

PROP1 [11] = biological target: PROP1 (Homo sapiens, UniProt O75360 56-141, R99H)
Chain of PROP1 (Homo sapiens, UniProt O75360 56-141, R99H) (O75360 56-141 R99H): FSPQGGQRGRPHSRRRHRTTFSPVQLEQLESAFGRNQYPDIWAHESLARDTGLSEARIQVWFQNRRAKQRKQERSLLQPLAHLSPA

ALX3 [12] = biological target: ALX3 (Homo sapiens, UniProt O95076 139-225, L168Q)
Chain of ALX3 (Homo sapiens, UniProt O95076 139-225, L168Q) (O95076 139-225 L168Q): as the sequence (O95076 139-225 N203Q) above, with L30Q, Q65N counted along it

HESX1 [13] = biological target: HESX1 (Homo sapiens, UniProt Q9UBX0 95-180, P111T)
Chain of HESX1 (Homo sapiens, UniProt Q9UBX0 95-180, P111T) (Q9UBX0 95-180 P111T): as the sequence (Q9UBX0 95-180 R109Q) above, with Q15R, P17T counted along it

ALX3 [14] = biological target: ALX3 (Homo sapiens, UniProt O95076 139-225, L168V)
Chain of ALX3 (Homo sapiens, UniProt O95076 139-225, L168V) (O95076 139-225 L168V): as the sequence (O95076 139-225 N203Q) above, with L30V, Q65N counted along it

PROP1 [15] = biological target: PROP1 (Homo sapiens, UniProt O75360 56-141, F88S)
Chain of PROP1 (Homo sapiens, UniProt O75360 56-141, F88S) (O75360 56-141 F88S): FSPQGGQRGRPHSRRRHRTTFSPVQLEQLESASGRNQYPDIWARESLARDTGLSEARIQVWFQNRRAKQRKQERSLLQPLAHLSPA

HESX1 [16] = biological target: HESX1 (Homo sapiens, UniProt Q9UBX0 95-180, F115L)
Chain of HESX1 (Homo sapiens, UniProt Q9UBX0 95-180, F115L) (Q9UBX0 95-180 F115L): as the sequence (Q9UBX0 95-180 R109Q) above, with Q15R, F21L counted along it

ALX1 [17] = biological target: ALX1 (Homo sapiens, UniProt Q15699 118-204)
Chain of ALX1 (Homo sapiens, UniProt Q15699 118-204) (Q15699 118-204): as the sequence (Q15699 118-204 L144V) above, with V27L counted along it

ALX3 [18] = biological target: ALX3 (Homo sapiens, UniProt O95076 139-225, N203S)
Chain of ALX3 (Homo sapiens, UniProt O95076 139-225, N203S) (O95076 139-225 N203S): as the sequence (O95076 139-225 N203Q) above, with Q65S counted along it

Chain of HESX1 (Homo sapiens, UniProt Q9UBX0 95-180) (Q9UBX0 95-180): as the sequence (Q9UBX0 95-180 R109Q) above, with Q15R counted along it
Chain of HESX1 (Homo sapiens, UniProt Q9UBX0 95-180, R165K) (Q9UBX0 95-180 R165K): as the sequence (Q9UBX0 95-180 R109Q) above, with Q15R, R71K counted along it
Chain of SHOX (Homo sapiens, UniProt O15266 103-189) (O15266 103-189): as the sequence (O15266 103-189 R173C) above, with C71R counted along it
Chain of ALX4 (Q9H161 200-286 Q225E): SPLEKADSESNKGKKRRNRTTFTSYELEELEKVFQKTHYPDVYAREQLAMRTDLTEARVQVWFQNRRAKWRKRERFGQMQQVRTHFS
Chain of MSX2 (P35548 130-214 R199I): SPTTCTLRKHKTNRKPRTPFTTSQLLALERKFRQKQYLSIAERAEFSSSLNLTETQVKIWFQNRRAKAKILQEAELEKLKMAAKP

| Sequence | binding signal (HESX1 [1]) | binding signal (SHOX [2]) | binding signal (ALX4) | binding signal (HESX1 [3]) | binding signal (MSX2) | binding signal (ALX1 [4]) | binding signal (ALX3 [5]) | binding signal (SHOX [6]) | binding signal (ALX1 [7]) | binding signal (ALX3 [8]) | binding signal (PROP1 [9]) | binding signal (HESX1 [10]) | binding signal (PROP1 [11]) | binding signal (ALX3 [12]) | binding signal (HESX1 [13]) | binding signal (ALX3 [14]) | binding signal (PROP1 [15]) | binding signal (HESX1 [16]) | binding signal (ALX1 [17]) | binding signal (ALX3 [18]) |
| --- | --- | --- | --- | --- | --- | --- | --- | --- | --- | --- | --- | --- | --- | --- | --- | --- | --- | --- | --- | --- |
| AATTAACG | 11.7 upbm affinity estimate (log intensity, higher = more binding, comparable within an allelic series) | 11.6 upbm affinity estimate (log intensity, higher = more binding, comparable within an allelic series) | 13 upbm affinity estimate (log intensity, higher = more binding, comparable within an allelic series) | 11.7 upbm affinity estimate (log intensity, higher = more binding, comparable within an allelic series) | 12.2 upbm affinity estimate (log intensity, higher = more binding, comparable within an allelic series) | 11.6 upbm affinity estimate (log intensity, higher = more binding, comparable within an allelic series) | 8.41 upbm affinity estimate (log intensity, higher = more binding, comparable within an allelic series) | 9.39 upbm affinity estimate (log intensity, higher = more binding, comparable within an allelic series) | 11.2 upbm affinity estimate (log intensity, higher = more binding, comparable within an allelic series) | 12.5 upbm affinity estimate (log intensity, higher = more binding, comparable within an allelic series) | 11.3 upbm affinity estimate (log intensity, higher = more binding, comparable within an allelic series) | 8.98 upbm affinity estimate (log intensity, higher = more binding, comparable within an allelic series) | 11.2 upbm affinity estimate (log intensity, higher = more binding, comparable within an allelic series) | 10.5 upbm affinity estimate (log intensity, higher = more binding, comparable within an allelic series) | 10.4 upbm affinity estimate (log intensity, higher = more binding, comparable within an allelic series) | 10.1 upbm affinity estimate (log intensity, higher = more binding, comparable within an allelic series) | 7.84 upbm affinity estimate (log intensity, higher = more binding, comparable within an allelic series) | 7.64 upbm affinity estimate (log intensity, higher = more binding, comparable within an allelic series) | 12.2 upbm affinity estimate (log intensity, higher = more binding, comparable within an allelic series) | 8.55 upbm affinity estimate (log intensity, higher = more binding, comparable within an allelic series) |
| CAATTAGA | 12.3 upbm affinity estimate (log intensity, higher = more binding, comparable within an allelic series) | 11.9 upbm affinity estimate (log intensity, higher = more binding, comparable within an allelic series) | 12.8 upbm affinity estimate (log intensity, higher = more binding, comparable within an allelic series) | 12.5 upbm affinity estimate (log intensity, higher = more binding, comparable within an allelic series) | 12.6 upbm affinity estimate (log intensity, higher = more binding, comparable within an allelic series) | 11.4 upbm affinity estimate (log intensity, higher = more binding, comparable within an allelic series) | 8.27 upbm affinity estimate (log intensity, higher = more binding, comparable within an allelic series) | 9.38 upbm affinity estimate (log intensity, higher = more binding, comparable within an allelic series) | 11.1 upbm affinity estimate (log intensity, higher = more binding, comparable within an allelic series) | 12.4 upbm affinity estimate (log intensity, higher = more binding, comparable within an allelic series) | 11.4 upbm affinity estimate (log intensity, higher = more binding, comparable within an allelic series) | 8.75 upbm affinity estimate (log intensity, higher = more binding, comparable within an allelic series) | 11.4 upbm affinity estimate (log intensity, higher = more binding, comparable within an allelic series) | 10.4 upbm affinity estimate (log intensity, higher = more binding, comparable within an allelic series) | 10.9 upbm affinity estimate (log intensity, higher = more binding, comparable within an allelic series) | 9.72 upbm affinity estimate (log intensity, higher = more binding, comparable within an allelic series) | 7.51 upbm affinity estimate (log intensity, higher = more binding, comparable within an allelic series) | 7.65 upbm affinity estimate (log intensity, higher = more binding, comparable within an allelic series) | 12.2 upbm affinity estimate (log intensity, higher = more binding, comparable within an allelic series) | 8.34 upbm affinity estimate (log intensity, higher = more binding, comparable within an allelic series) |
| CAATTACG | 12 upbm affinity estimate (log intensity, higher = more binding, comparable within an allelic series) | 11.8 upbm affinity estimate (log intensity, higher = more binding, comparable within an allelic series) | – | 12.1 upbm affinity estimate (log intensity, higher = more binding, comparable within an allelic series) | 12.5 upbm affinity estimate (log intensity, higher = more binding, comparable within an allelic series) | 11.2 upbm affinity estimate (log intensity, higher = more binding, comparable within an allelic series) | – | 9.27 upbm affinity estimate (log intensity, higher = more binding, comparable within an allelic series) | 10.9 upbm affinity estimate (log intensity, higher = more binding, comparable within an allelic series) | – | – | 8.68 upbm affinity estimate (log intensity, higher = more binding, comparable within an allelic series) | 11 upbm affinity estimate (log intensity, higher = more binding, comparable within an allelic series) | – | 10.6 upbm affinity estimate (log intensity, higher = more binding, comparable within an allelic series) | – | – | 7.47 upbm affinity estimate (log intensity, higher = more binding, comparable within an allelic series) | 12.1 upbm affinity estimate (log intensity, higher = more binding, comparable within an allelic series) | – |
| TAATTGAA | 12.9 upbm affinity estimate (log intensity, higher = more binding, comparable within an allelic series) | 12 upbm affinity estimate (log intensity, higher = more binding, comparable within an allelic series) | 13.2 upbm affinity estimate (log intensity, higher = more binding, comparable within an allelic series) | 12.9 upbm affinity estimate (log intensity, higher = more binding, comparable within an allelic series) | 12.5 upbm affinity estimate (log intensity, higher = more binding, comparable within an allelic series) | 11.6 upbm affinity estimate (log intensity, higher = more binding, comparable within an allelic series) | 8.33 upbm affinity estimate (log intensity, higher = more binding, comparable within an allelic series) | 9.58 upbm affinity estimate (log intensity, higher = more binding, comparable within an allelic series) | 11.3 upbm affinity estimate (log intensity, higher = more binding, comparable within an allelic series) | 12.5 upbm affinity estimate (log intensity, higher = more binding, comparable within an allelic series) | 11.5 upbm affinity estimate (log intensity, higher = more binding, comparable within an allelic series) | 9.18 upbm affinity estimate (log intensity, higher = more binding, comparable within an allelic series) | 11.6 upbm affinity estimate (log intensity, higher = more binding, comparable within an allelic series) | 10.6 upbm affinity estimate (log intensity, higher = more binding, comparable within an allelic series) | 11.4 upbm affinity estimate (log intensity, higher = more binding, comparable within an allelic series) | 10 upbm affinity estimate (log intensity, higher = more binding, comparable within an allelic series) | 7.68 upbm affinity estimate (log intensity, higher = more binding, comparable within an allelic series) | 7.71 upbm affinity estimate (log intensity, higher = more binding, comparable within an allelic series) | 12.3 upbm affinity estimate (log intensity, higher = more binding, comparable within an allelic series) | 8.47 upbm affinity estimate (log intensity, higher = more binding, comparable within an allelic series) |
